# A collection of fitness landscapes (doi:10.1016/j.celrep.2020.107928)
# Whole data set: some 81,000 sequences, median “one-hybrid fitness for binding NBS DNA” near -0.1, cut for the highest 2% near 0.36. What follows is part of a selection rich in the highest values, with near analogues and random picks from the rest.
# B1: Caulobacter ParB omega fusion; a variant is named by its letters at X, in order, B8GW30 (parent)
# chain: MESVVVGEPGMSEGRRGLGRGLSALLGEVDAAPAQAPGEQLGGSREAPIEILQRNPDQPRRTFREEDLEDLSNSIREKGVLQPILVRPSPDTAGEYQIVAGERAWRAAQRAGLKTVPIMVRELDDLAVLEIGIIENVQRADLNVLEEALSYKVLMEKFERTQENIAQTIGKSXSHVANXMRLLXLPDEVQSYLVSGELTAXHARAIAAAADPVALAKQIIEGGLSVRETEALARKAPNLSAGKSKGGRPPRVKDTDTQALESDLSSVLGLDVSIDHRGSTGTLTITYATLEQLDDLCNRLTRGI
# Variants of: B1
# Test: one-hybrid fitness for binding NBS DNA (the Noc-binding site; scaled: cognate 1, non-cognate 0); higher = stronger binding
# Details: with NBS DNA site
# In short: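 Pre- and post-selection plasmids were Illumina-sequenced, three replicate libraries were pooled, and any variant with under 10 reads was removed. The libraries were Caulobacter ParB with four specificity codons randomised, selected in E. coli USO through a HIS3 reporter whose site is 19 bp from the promoter. Cells grew 48 hours at 37°C on M9 without histidine, with 0.1 mM IPTG and 5 mM 3-AT. Fitness is the log change in variant-to-wild-type read ratio, rescaled against cognate and non-cognate.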
row,Variant,one-hybrid fitness for binding NBS DNA
1,GADW,≤ 0.2
2,KKET,≤ 0.2
3,MDLY,≤ 0.2
4,QARR,0.973
5,QARD,0.23
6,QARP,0.24
7,AKDS,≤ 0.2
8,LERS,≤ 0.2
9,RRVQ,0.428
10,RRDQ,0.241
11,RCVQ,0.215
12,RRYQ,0.207
13,RRRQ,0.401
14,RPVQ,0.397
15,RKVQ,≤ 0.2
16,RSVQ,≤ 0.2
17,RRKQ,0.436
18,RSKQ,≤ 0.2
19,RFVQ,≤ 0.2
20,RCKQ,0.254
21,GWHC,≤ 0.2
22,VAYS,≤ 0.2
23,MTCD,≤ 0.2
24,DSMI,≤ 0.2

row,Variant,one-hybrid fitness for binding NBS DNA
1,KMGG,≤ 0.2
2,CFTM,≤ 0.2
3,YTCL,≤ 0.2
4,NNIR,≤ 0.2
5,LTMG,≤ 0.2
6,YGMS,≤ 0.2
7,RDGN,≤ 0.2
8,AVNT,≤ 0.2
9,WVRG,≤ 0.2
10,LRPM,≤ 0.2
11,KTIT,≤ 0.2
12,DVIS,≤ 0.2
13,LRVF,≤ 0.2
14,QTKF,0.43
15,QCKF,0.387
16,QTVF,≤ 0.2
17,QRPF,≤ 0.2
18,QRKF,0.405
19,QRVF,≤ 0.2
20,QPKF,≤ 0.2
21,QTLF,≤ 0.2
22,QSKF,0.29
23,ASVE,≤ 0.2
24,QMSV,≤ 0.2

row,Variant,one-hybrid fitness for binding NBS DNA
1,QFMT,≤ 0.2
2,SSYL,≤ 0.2
3,ETES,≤ 0.2
4,RVIR,0.242
5,VVRC,≤ 0.2
6,HHPQ,≤ 0.2
7,VVGI,≤ 0.2
8,EYWD,≤ 0.2
9,RCRA,0.422
10,RYRA,0.367
11,RYDA,≤ 0.2
12,RMYA,≤ 0.2
13,RMDA,≤ 0.2
14,RTYA,0.268
15,RSRA,0.317
16,RMRA,0.409
17,RPRA,≤ 0.2
18,RTDA,≤ 0.2
19,RTRA,0.446
20,RYYA,≤ 0.2
21,GMVG,≤ 0.2
22,QAEN,≤ 0.2
23,LNQS,≤ 0.2
24,QLYL,≤ 0.2

row,Variant,one-hybrid fitness for binding NBS DNA
1,PLQD,≤ 0.2
2,RKYA,0.344
3,RKRA,0.45
4,RKDA,≤ 0.2
5,LPLA,≤ 0.2
6,AQDR,≤ 0.2
7,LIAK,≤ 0.2
8,RQVH,≤ 0.2
9,RQKC,0.381
10,RQKH,0.376
11,RQKN,0.214
12,RQKD,≤ 0.2
13,RQKS,0.581
14,RQVC,≤ 0.2
15,RQKP,≤ 0.2
16,RQYC,≤ 0.2
17,PEWV,≤ 0.2
18,NNCS,≤ 0.2
19,ASVF,≤ 0.2
20,CPDH,≤ 0.2
21,EDYG,≤ 0.2
22,PTEW,≤ 0.2
23,LKYT,≤ 0.2
24,VKLR,≤ 0.2

row,Variant,one-hybrid fitness for binding NBS DNA
1,WHHR,≤ 0.2
2,CGEV,≤ 0.2
3,PNVE,≤ 0.2
4,RKKV,0.277
5,WVQL,≤ 0.2
6,KPVT,≤ 0.2
7,KPKT,≤ 0.2
8,KRKT,0.66
9,KCVT,≤ 0.2
10,KRVT,0.547
11,KCKT,0.212
12,CLTC,≤ 0.2
13,AGTG,≤ 0.2
14,LNTG,≤ 0.2
15,GMVQ,≤ 0.2
16,PNQS,≤ 0.2
17,SNTG,≤ 0.2
18,AFGR,≤ 0.2
19,RKNW,≤ 0.2
20,QVHS,0.296
21,QVYT,0.268
22,QVNT,0.44
23,QVHP,≤ 0.2
24,QVHT,0.373

row,Variant,one-hybrid fitness for binding NBS DNA
1,QVPT,≤ 0.2
2,QVDT,≤ 0.2
3,QVRT,0.56
4,QVNH,≤ 0.2
5,VWQD,≤ 0.2
6,RNQS,0.281
7,FLHG,≤ 0.2
8,RATP,≤ 0.2
9,RITD,≤ 0.2
10,RATN,≤ 0.2
11,RSTN,≤ 0.2
12,RATR,0.43
13,RITR,0.437
14,RITP,≤ 0.2
15,RTTR,0.571
16,RSTP,≤ 0.2
17,RTTQ,≤ 0.2
18,RTTF,≤ 0.2
19,RSTR,0.447
20,PCDK,≤ 0.2
21,FRRH,≤ 0.2
22,RLSY,≤ 0.2
23,INTS,≤ 0.2
24,LHDW,≤ 0.2

row,Variant,one-hybrid fitness for binding NBS DNA
1,TECL,≤ 0.2
2,SMQN,≤ 0.2
3,TDVE,≤ 0.2
4,RRTF,≤ 0.2
5,RHTR,0.459
6,RLTY,≤ 0.2
7,RLTQ,≤ 0.2
8,RLTR,0.443
9,RRTC,0.314
10,RKTR,0.602
11,RKTK,≤ 0.2
12,RKTN,≤ 0.2
13,RHTK,≤ 0.2
14,RRTR,0.75
15,RHTG,≤ 0.2
16,RNPQ,≤ 0.2
17,MEAC,≤ 0.2
18,CITN,≤ 0.2
19,YDAI,≤ 0.2
20,TGAY,≤ 0.2
21,NFLN,≤ 0.2
22,CWAR,≤ 0.2
23,PSCM,≤ 0.2
24,QDAF,≤ 0.2

row,Variant,one-hybrid fitness for binding NBS DNA
1,APPH,≤ 0.2
2,CTYS,≤ 0.2
3,ATYE,≤ 0.2
4,RMTR,0.446
5,RMTP,≤ 0.2
6,RPTR,≤ 0.2
7,RFTR,0.298
8,RCTR,0.534
9,RMTH,≤ 0.2
10,FPHC,≤ 0.2
11,CSFN,≤ 0.2
12,QPVR,0.377
13,QSVR,0.379
14,QGVR,≤ 0.2
15,QCVR,0.48
16,QSVN,≤ 0.2
17,QDVR,≤ 0.2
18,QSVD,≤ 0.2
19,QPVH,≤ 0.2
20,QPVN,≤ 0.2
21,RICA,≤ 0.2
22,IIHR,≤ 0.2
23,TNLI,≤ 0.2
24,SPSF,≤ 0.2

row,Variant,one-hybrid fitness for binding NBS DNA
1,FYQC,≤ 0.2
2,GTTP,≤ 0.2
3,QTEN,≤ 0.2
4,QHER,0.288
5,QPER,≤ 0.2
6,QRER,0.637
7,QSER,0.285
8,QCER,0.438
9,QTER,0.458
10,QIER,0.219
11,QTEP,≤ 0.2
12,SKCT,≤ 0.2
13,HAHK,≤ 0.2
14,QAQC,≤ 0.2
15,VFIG,≤ 0.2
16,QCSM,≤ 0.2
17,QSSC,≤ 0.2
18,QSSH,≤ 0.2
19,QRSM,0.374
20,QRSC,0.366
21,QCSH,0.272
22,QCSN,≤ 0.2
23,QPSN,≤ 0.2
24,QRSH,0.522

row,Variant,one-hybrid fitness for binding NBS DNA
1,QPSM,≤ 0.2
2,QRSN,0.366
3,QCSC,≤ 0.2
4,YCVT,≤ 0.2
5,ANMM,≤ 0.2
6,GNYC,≤ 0.2
7,KFHF,≤ 0.2
8,LSDV,≤ 0.2
9,QMHF,≤ 0.2
10,GKLV,≤ 0.2
11,PMVT,≤ 0.2
12,VREL,≤ 0.2
13,QRSD,0.208
14,QRSQ,0.434
15,QRSP,≤ 0.2
16,QRSS,0.659
17,QPSQ,≤ 0.2
18,QCSQ,0.271
19,MSPC,≤ 0.2
20,KWCV,≤ 0.2
21,LAAG,≤ 0.2
22,HYQF,≤ 0.2
23,QDFR,≤ 0.2
24,QCFR,0.517

row,Variant,one-hybrid fitness for binding NBS DNA
1,QSFN,≤ 0.2
2,QSFH,≤ 0.2
3,QSFR,0.37
4,QPFR,≤ 0.2
5,FCHW,≤ 0.2
6,TICV,≤ 0.2
7,LGEA,≤ 0.2
8,FLQL,≤ 0.2
9,LSCN,≤ 0.2
10,HMKT,≤ 0.2
11,TSIM,≤ 0.2
12,LVHF,≤ 0.2
13,QPRC,≤ 0.2
14,QKYC,≤ 0.2
15,QTDC,≤ 0.2
16,QCYC,0.204
17,QMRC,0.406
18,QMDC,≤ 0.2
19,QCRC,0.512
20,QKDC,≤ 0.2
21,QTYC,≤ 0.2
22,QTRC,0.548
23,QMYC,≤ 0.2
24,QKRC,0.425

row,Variant,one-hybrid fitness for binding NBS DNA
1,PNKD,≤ 0.2
2,RLIW,≤ 0.2
3,CRYF,≤ 0.2
4,IAWR,≤ 0.2
5,GMPT,≤ 0.2
6,VMEC,≤ 0.2
7,LQWD,≤ 0.2
8,PYKF,≤ 0.2
9,ENTG,≤ 0.2
10,QSRC,0.374
11,QRYC,0.296
12,QSYC,≤ 0.2
13,QREC,0.22
14,QSDC,≤ 0.2
15,QRRC,0.489
16,IMYD,≤ 0.2
17,YWMG,≤ 0.2
18,NRAT,≤ 0.2
19,QRFT,0.723
20,QSFT,0.315
21,QRAT,0.797
22,DRAT,≤ 0.2
23,QCFT,0.424
24,QPFT,≤ 0.2

row,Variant,one-hybrid fitness for binding NBS DNA
1,RWNW,≤ 0.2
2,MQNW,≤ 0.2
3,DCWS,≤ 0.2
4,TDLC,≤ 0.2
5,NLFC,≤ 0.2
6,PGYI,≤ 0.2
7,MRFG,≤ 0.2
8,SRKF,≤ 0.2
9,PKCF,≤ 0.2
10,VYYR,≤ 0.2
11,QIKG,≤ 0.2
12,QTIG,≤ 0.2
13,QCKG,0.377
14,QRVG,0.232
15,QPKG,≤ 0.2
16,QTVG,≤ 0.2
17,QTKG,0.503
18,QRKG,0.485
19,QSKG,0.302
